# In the library only some 2.2% were active in any assay of this set; here they are far more common.
# MIN6 prolif – inducers of MIN6 beta-cell proliferation, primary screen, ATP luminescence, uHTS. 330,000 tested, 0.29% active. proliferation, % at 10 µM. MIN6 cells proliferation, ATPlite luminescence, 48 h; cells starved in 0.2% serum; 100% = growth in 10% serum;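 active means compounds whose signal lies at least 3.5 SD above the mean of all wells on their plate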;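 further: 0% = DMSO-treated cells in low-serum medium and 100% = 10% serum control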
# ABCB6 inh MLPCN – ABCB6 transporter inhibitors, primary screen, K562-ABCB6 cells, flow cytometry, MLPCN library; ATP-binding cassette sub-family B member 6 (Homo sapiens), Q9NP58; fluorescence ratio to DMSO, % at 10 µM; K562-ABCB6 porphyrin accumulation, 1 h; active compounds read low; 360,000 tested, 0.19% active;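 active means fluorescence ratio to DMSO below 75%, the collection mean minus 3 SD; inconclusive means too few cells collected in the well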;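 further: signal is porphyrin accumulated inside mitochondria; 100% equals median channel fluorescence of DMSO control wells; lower ratio means ABCB6 inhibition with less porphyrin fluorescence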
# Target sequence (Q9NP58 whole entry, looked up): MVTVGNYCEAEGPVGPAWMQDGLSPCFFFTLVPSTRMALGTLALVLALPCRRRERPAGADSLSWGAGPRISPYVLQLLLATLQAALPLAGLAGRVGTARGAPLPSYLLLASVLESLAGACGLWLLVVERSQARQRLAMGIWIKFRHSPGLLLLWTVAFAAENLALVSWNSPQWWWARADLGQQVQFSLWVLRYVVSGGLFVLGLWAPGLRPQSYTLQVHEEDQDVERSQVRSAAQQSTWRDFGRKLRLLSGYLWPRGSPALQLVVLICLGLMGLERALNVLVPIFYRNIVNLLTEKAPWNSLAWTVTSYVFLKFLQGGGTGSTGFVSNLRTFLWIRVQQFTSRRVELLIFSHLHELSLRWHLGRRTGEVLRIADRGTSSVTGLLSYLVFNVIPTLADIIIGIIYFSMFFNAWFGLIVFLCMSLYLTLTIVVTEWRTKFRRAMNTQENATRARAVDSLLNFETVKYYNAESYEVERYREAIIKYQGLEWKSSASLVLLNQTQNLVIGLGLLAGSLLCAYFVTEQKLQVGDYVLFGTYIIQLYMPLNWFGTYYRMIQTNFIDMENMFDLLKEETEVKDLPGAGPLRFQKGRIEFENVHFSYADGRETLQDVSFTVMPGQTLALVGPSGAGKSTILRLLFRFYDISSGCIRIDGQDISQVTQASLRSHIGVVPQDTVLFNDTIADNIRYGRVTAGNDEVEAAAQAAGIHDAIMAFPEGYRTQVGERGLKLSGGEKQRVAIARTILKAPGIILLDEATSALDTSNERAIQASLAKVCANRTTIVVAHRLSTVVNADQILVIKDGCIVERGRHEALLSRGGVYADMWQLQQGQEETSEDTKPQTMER
# iPSC survival up – enhancers of single-cell hiPSC survival, primary screen, ATPlite luminescence; 360,000 tested, 0.044% active; survival enhancement, % at 20 µM; 100% = ROCK inhibitor wells, 0% = DMSO; in the data active means survival enhancement above about 18%;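 further: cells exposed to compounds for 16 hours before the ATP read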
# Myeloid diff 2 – induction of myeloid progenitor differentiation, primary screen, cell-based, flow cytometry, MLPCN library | ER-HoxA9 myeloid progenitors, lysozyme-GFP differentiation | calls only at 10 µM | 360,000 tested, 1% active;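 active means normalized GFP-positive differentiation at or above the plate's own cutoff, the solvent-only control mean plus 3 SD; inconclusive means no clear call, values can overlap the other calls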;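 further: cells exposed to compound for four days before flow analysis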
# Cardio protect – cardioprotection against H2O2-induced cell death, primary screen, uHTS, H9c2 cells, ATPLite luminescence; H9c2 cardiomyocytes, H2O2 injury protection, 2 h; protection from H2O2 cell death, % at 20 µM; 360,000 tested, 0.63% active;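 active means compounds giving at least 50% protection of heart cells from peroxide-induced death in the single-dose screen, raw or plate-pattern-corrected value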;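 further: 0% = DMSO wells with peroxide and 100% = DMSO wells without peroxide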
# Myeloid diff CP1 – inducers of myeloid progenitor differentiation, confirmation, cell-based, GFP/Mac1 flow cytometry, cherry pick 01. calls only. shares compounds with Myeloid diff 2. ER-HoxA9 myeloid progenitors, GFP/Mac1 double-positive flow. 2,300 tested, 2% active;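 active means share of green or green-and-red cells above 9 and 9% in run 1 or 4 and 3% in run 2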
# GFP autofluor – compound fluorescence in myeloid differentiation counter-screen. shares compounds with Myeloid diff 2. ER-HoxA9 myeloid progenitors, no estrogen, GFP autofluorescence flow cytometry; vehicle wells 0%, positive control 100%. fluorescence response, % (no concentration beside the values). 2,300 tested, 7.4% active. AID 651707;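 active means over 5% cells positive for green fluorescent reporter, or over 2% positive for both it and APC stain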;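 further: range taken on the double positive population between DMSO and positive control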
# * = called active by the depositor; i = inactive; ? = inconclusive; · = no result shown; + = active, no number.
SMILES,MIN6 prolif,ABCB6 inh MLPCN,iPSC survival up,Myeloid diff 2,Cardio protect,Myeloid diff CP1,GFP autofluor
Cc1cc(C)cc(N2C(=O)CC(N(C(=O)c3ccco3)c3cc(C)cc(C)c3)C2=O)c1 (configuration not stated),0.9,102.0,1.9,i,11.1,·,·
Cc1cccc(NC(=O)CNC(=O)CCc2nc3sc4c(c3c(=O)[nH]2)CCCC4)c1C,4.2,98.0,0.1,+,5.9,i,0.0
O=C(C1CC1)N1CCc2cc(S(=O)(=O)NCC3COc4ccccc4O3)ccc21 (configuration not stated),-2.3,99.0,-1.3,+,-19.1,i,0.4
N=c1c2c(n(Cc3ccccc3)c3c1CCC3)CCC2,-6.2,98.0,-3.3,+,-19.0,i,0.0
COc1cccc(CNC(=O)C2CCCN(c3nc4ccccc4o3)C2)c1 (configuration not stated),3.6,104.0,0.2,i,6.0,i,0.0
COc1ccc(-c2ccnc(SCC(=O)c3ccc(OC)c(OC)c3)n2)cc1,0.0,96.0,2.6,i,-6.5,·,·
C[C@@H]1CN([C@H](C)CO)C(=O)c2c(c3ccccc3n2C)-c2ccccc2CO[C@@H]1CN(C)C(=O)Nc1ccccc1C(F)(F)F,·,94.0,0.8,i,-0.3,·,·
COc1ccc(NC(=O)Nc2cccc3c2O[C@H](CN(C)S(=O)(=O)c2ccc(OC)cc2)[C@@H](C)CN([C@H](C)CO)C3=O)cc1,0.5,105.0,-0.7,i,22.9,·,·
Cc1cc(NC(=O)c2noc3c2CCCC3)n(-c2ccccc2)n1,-3.4,107.0,-1.0,+,-2.0,i,0.0
C#Cc1ccc([C@H]2C=C(C(=O)NCc3nc4ccccc4[nH]3)O[C@@H](OCc3ccc(CO)cc3)C2)cc1,-2.0,94.0,-1.0,i,2.2,i,0.0
Cc1nn(Cc2ccc([N+](=O)[O-])cc2)c(=O)n1-c1ccc(Cl)cc1,-1.2,100.0,-0.4,+,-0.3,i,0.0
NC(c1csc(NC(=O)Nc2cccc(Cl)c2)n1)c1ccccc1Cl (configuration not stated),·,98.0,-2.4,i,19.2,·,·
Cc1c(C(=O)NCc2ccc3c(c2)OCCO3)sc(=O)n1Cc1ccccc1F,·,99.0,-0.9,i,2.8,·,·
CC(C)(C)NC(=O)CCN(/N=C/c1ccc([N+](=O)[O-])o1)C1=NS(=O)(=O)c2ccccc21,·,106.0,0.0,+,6.2,i,1.3
COc1cccc(NC(=O)CN(C)C(=O)CC2CCCC2)c1,·,100.0,0.5,i,0.4,i,0.3
O=C(N/N=C/c1ccccn1)c1cc(-c2ccc(Br)s2)[nH]n1,-1.0,96.0,-0.6,i,46.8,·,·
COc1cc(/C=C/C(=O)OCC(=O)NC(=O)NC23CC4CC(CC(C4)C2)C3)ccc1OCC#N,-5.0,90.0,-1.3,i,6.2,·,·
CN1/C(=C/C(=O)C2CCC2)Sc2ccccc21,-4.2,92.0,-0.6,i,2.9,·,·
Cc1cc(C(=O)N(C)CC2CCCN(CCc3ccc(F)cc3)C2)c(C)o1 (configuration not stated),-2.0,95.0,1.7,?,13.4,·,·
COc1cc2ncnc(NCc3ccccc3)c2cc1OC,-0.9,106.0,-2.3,i,-3.5,·,·
CC(CCc1ccccc1)NC(=O)c1nnc(Cc2ccc(Cl)cc2)o1 (configuration not stated),-3.3,104.0,3.3,i,-9.3,i,0.0
COC(=O)CCCC1=CC2=C(c3ccccc3)C(=O)C(C)(OC(=O)C3CCCC3)C(=O)C2=CN1CC(C)C (configuration not stated),-1.0,109.0,1.0,i,0.3,·,·
CCCn1ncc(CN2CCC(C(=O)Nc3cccc(-c4cccc(F)c4)c3)CC2)c1C,-7.3,105.0,-0.2,+,-7.3,i,0.0
Clc1ccccc1OCc1nnc(-c2ccccc2Br)o1,0.9,85.0,-1.9,i,-15.7,·,·
COc1ccc(-c2[nH]ncc2CN(C)CC2CCCCO2)cc1F (configuration not stated),-3.2,94.0,1.9,i,2.9,·,·
SMILES,MIN6 prolif,ABCB6 inh MLPCN,iPSC survival up,Myeloid diff 2,Cardio protect,Myeloid diff CP1,GFP autofluor
CCCCN1CCNC[C@@H]1Cc1ccccc1,-0.8,97.0,-2.1,i,-8.4,·,·
CC1=C(C(=O)N2CCOCC2)CC(CC(=O)NC2CCCC2)C(=O)N1Cc1ccc(C(C)(C)C)cc1 (configuration not stated),·,99.0,-1.0,i,4.2,·,·
CCCn1cc(SCC(=O)NC2CCCC2)c2ccccc21,2.7,95.0,0.4,i,-2.2,·,·
O=C(CCCC(=O)N(CC(=O)NC1CCCCC1)Cc1ccccc1)Nc1ccccn1,-2.9,95.0,4.2,i,-4.4,·,·
O=C(NCc1ccccc1)c1c(O)c2cccc3c2n(c1=O)CCC3,1.4,98.0,0.0,i,10.2,·,·
CC(c1ccccc1)n1c(SCC(=O)N2CC(=O)Nc3ccccc32)nc2ccccc2c1=O (configuration not stated),0.0,96.0,0.4,i,13.1,·,·
Cc1ccc(C(=O)NC(=S)Nc2cc(-c3nc4ccccc4s3)ccc2C)cc1,-6.0,101.0,-2.8,i,-5.7,·,·
COc1ccccc1Nc1ncnc2ccccc12,-0.3,100.0,-1.2,i,-3.1,i,0.4
CCOc1cc(/C=C/C(=O)c2ccc(O)cc2)ccc1OCC(=O)N(C)C,-2.2,93.0,-0.7,i,7.7,·,·
CSc1nnc(CNS(=O)(=O)c2ccc(Cl)cc2)n1C,-1.6,98.0,3.5,i,10.2,·,·
N#C/C(C(N)=O)=C1/SC(Cc2ccc(F)cc2)C(=O)N1c1ccccc1 (configuration not stated),-1.5,96.0,-0.2,i,-2.7,i,4.0
CCNC(=O)CC1SC(=Nc2ccc(Cl)cc2)N(CC)C1=O (configuration not stated),4.2,90.0,-2.1,i,-3.2,·,·
O=C(COC(=O)c1cn(-c2ccccc2)nc1-c1ccccc1)c1ccc([N+](=O)[O-])cc1,0.0,·,·,·,·,·,·
Cn1c(SCc2ccc([N+](=O)[O-])cc2)nnc1-c1ccncc1,1.0,101.0,0.4,i,1.0,·,·
